Data as given in the supplement of paper PMC11732987, “Enantioselective OTUD7B fragment discovery through chemoproteomics screening and high-throughput optimisation” (Communications Chemistry, 2025).

Columns and labels:
Experiment in all cases: log2 ratio of Biotin-Ahx-Ub-VS probe labelling (fragment/DMSO); higher = less target engagement (more negative = stronger competition), active = hit call of the paper (q ≤ 0.05, log2 ratio ≤ -1)
Settings in all cases: compound concentration: 200 uM; treatment time: 3 h
[1] = target: T1, ALG13 (UniProt Q9NP73)
T1 sequence (whole entry): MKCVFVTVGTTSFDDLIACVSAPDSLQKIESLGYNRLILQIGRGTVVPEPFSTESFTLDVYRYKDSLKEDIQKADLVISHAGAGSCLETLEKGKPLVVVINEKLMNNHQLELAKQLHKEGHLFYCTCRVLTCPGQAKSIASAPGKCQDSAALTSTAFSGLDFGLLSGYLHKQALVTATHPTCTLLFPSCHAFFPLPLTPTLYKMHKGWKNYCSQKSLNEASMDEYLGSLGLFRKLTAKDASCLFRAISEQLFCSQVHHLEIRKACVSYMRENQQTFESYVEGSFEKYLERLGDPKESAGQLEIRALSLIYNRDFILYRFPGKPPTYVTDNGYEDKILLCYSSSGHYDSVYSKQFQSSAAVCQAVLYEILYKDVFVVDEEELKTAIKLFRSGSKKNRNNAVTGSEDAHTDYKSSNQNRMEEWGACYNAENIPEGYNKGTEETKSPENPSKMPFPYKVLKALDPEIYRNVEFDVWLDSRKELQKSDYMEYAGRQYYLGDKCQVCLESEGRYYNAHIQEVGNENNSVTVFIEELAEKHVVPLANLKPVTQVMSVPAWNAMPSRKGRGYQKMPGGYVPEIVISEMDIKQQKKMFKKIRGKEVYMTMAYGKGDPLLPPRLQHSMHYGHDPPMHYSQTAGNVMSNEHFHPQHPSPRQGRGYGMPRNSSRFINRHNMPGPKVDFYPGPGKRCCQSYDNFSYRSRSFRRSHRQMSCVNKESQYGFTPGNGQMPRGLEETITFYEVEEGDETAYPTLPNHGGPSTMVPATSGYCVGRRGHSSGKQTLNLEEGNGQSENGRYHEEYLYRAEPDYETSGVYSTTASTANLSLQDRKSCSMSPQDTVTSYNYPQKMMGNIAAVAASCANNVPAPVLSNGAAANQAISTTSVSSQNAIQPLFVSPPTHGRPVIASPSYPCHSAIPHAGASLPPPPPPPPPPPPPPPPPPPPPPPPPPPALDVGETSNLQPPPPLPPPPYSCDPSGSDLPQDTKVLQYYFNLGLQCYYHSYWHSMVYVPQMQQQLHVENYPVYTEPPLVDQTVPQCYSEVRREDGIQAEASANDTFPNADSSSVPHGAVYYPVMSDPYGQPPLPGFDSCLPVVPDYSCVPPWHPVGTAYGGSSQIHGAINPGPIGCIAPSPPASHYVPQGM
In short: (§1)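 Fragment (200 µM) or vehicle was incubated for 3 h with triplicate HEK293T lysate samples of 495 µg, which were then treated with Biotin-Ahx-Ub-VS at 0.5 µM final for 1 h. Labelled DUBs were enriched on NeutrAvidin, digested with LysC and trypsin, and analysed by diaPASEF LC-MS/MS. Values are average log2 fragment/vehicle ratios from an unpaired t-test on global-median-normalised Spectronaut label-free quantities, using proteins with ≥2 unique peptides.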

[2] = target: ATXN3 (UniProt P54252)
ATXN3, sequence (P54252 whole entry): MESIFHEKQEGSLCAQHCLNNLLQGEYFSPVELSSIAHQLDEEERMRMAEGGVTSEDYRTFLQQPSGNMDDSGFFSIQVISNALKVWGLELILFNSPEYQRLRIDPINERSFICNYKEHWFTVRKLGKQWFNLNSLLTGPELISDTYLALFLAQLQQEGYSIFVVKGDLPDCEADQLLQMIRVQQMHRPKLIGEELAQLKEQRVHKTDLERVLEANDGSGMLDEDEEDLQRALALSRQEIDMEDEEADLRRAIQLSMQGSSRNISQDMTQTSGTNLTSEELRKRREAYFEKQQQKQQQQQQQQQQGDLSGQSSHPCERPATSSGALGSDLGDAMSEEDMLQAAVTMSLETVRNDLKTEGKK
In short: as §1

[3] = target: T2, BAP1 (UniProt Q92560)
T2 sequence (whole entry): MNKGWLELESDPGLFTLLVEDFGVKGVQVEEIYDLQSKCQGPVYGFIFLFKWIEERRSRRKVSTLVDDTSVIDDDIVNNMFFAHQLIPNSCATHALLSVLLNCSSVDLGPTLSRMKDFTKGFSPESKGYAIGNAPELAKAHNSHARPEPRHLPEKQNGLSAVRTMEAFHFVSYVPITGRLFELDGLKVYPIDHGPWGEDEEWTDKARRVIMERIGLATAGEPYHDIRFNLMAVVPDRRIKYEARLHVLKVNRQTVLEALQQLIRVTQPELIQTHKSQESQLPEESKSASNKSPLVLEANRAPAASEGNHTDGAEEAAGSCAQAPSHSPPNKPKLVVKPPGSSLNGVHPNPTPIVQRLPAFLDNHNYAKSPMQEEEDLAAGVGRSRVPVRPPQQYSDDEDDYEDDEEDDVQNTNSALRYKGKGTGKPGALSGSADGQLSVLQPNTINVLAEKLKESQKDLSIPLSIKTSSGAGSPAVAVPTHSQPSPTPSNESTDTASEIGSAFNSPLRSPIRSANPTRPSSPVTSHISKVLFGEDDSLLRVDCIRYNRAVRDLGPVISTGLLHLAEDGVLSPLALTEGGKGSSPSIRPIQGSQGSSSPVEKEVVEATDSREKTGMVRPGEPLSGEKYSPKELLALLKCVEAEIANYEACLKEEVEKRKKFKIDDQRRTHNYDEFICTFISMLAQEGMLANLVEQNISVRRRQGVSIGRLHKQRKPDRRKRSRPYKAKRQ
In short: as §1

[4] = target: EIF3F (UniProt O00303)
EIF3F, sequence (O00303 whole entry): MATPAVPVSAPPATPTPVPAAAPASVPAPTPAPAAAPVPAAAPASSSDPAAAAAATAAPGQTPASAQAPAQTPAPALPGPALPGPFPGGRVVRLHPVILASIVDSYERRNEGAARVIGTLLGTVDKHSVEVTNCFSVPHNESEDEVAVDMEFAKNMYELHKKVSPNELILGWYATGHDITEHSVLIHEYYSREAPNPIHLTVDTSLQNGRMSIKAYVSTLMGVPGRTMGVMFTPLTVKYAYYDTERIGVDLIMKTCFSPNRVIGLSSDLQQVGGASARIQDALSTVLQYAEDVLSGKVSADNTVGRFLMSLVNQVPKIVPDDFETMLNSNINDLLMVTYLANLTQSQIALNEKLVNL
In short: as §1

[5] = target: EIF3H (UniProt O15372)
EIF3H, sequence (O15372 whole entry): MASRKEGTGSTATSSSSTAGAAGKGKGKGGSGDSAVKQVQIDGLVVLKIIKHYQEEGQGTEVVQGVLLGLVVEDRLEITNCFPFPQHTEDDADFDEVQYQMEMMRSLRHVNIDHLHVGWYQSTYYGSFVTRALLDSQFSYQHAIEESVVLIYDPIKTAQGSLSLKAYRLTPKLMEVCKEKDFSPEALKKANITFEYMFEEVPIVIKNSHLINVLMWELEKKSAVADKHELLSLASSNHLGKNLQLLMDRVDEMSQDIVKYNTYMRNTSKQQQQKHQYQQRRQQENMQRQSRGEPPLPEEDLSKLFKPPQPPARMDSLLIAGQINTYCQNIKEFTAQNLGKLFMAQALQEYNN
In short: as §1

[6] = target: T3, FAM105A (UniProt Q9NUU6)
T3 sequence (whole entry): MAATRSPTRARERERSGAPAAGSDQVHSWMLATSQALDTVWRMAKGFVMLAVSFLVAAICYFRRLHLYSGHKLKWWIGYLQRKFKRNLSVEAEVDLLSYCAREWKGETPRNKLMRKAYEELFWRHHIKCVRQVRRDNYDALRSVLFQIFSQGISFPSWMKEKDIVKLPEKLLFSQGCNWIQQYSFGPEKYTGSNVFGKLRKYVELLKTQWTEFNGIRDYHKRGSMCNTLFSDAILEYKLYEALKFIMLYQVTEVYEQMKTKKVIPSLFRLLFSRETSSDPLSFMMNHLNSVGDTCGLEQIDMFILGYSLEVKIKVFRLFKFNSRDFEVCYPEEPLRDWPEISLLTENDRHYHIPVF
In short: as §1

[7] = target: OTUB1 (UniProt Q96FW1)
OTUB1, sequence (Q96FW1 whole entry): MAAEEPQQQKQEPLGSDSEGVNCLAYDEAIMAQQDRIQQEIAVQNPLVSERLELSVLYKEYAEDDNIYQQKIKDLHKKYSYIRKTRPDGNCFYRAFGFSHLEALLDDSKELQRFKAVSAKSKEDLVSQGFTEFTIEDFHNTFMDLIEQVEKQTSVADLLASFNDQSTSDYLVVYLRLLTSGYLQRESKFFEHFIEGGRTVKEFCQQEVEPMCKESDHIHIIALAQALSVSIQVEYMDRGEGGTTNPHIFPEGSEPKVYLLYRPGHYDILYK
In short: as §1

[8] = target: T4, OTUD4 (UniProt Q01804)
T4 sequence (whole entry): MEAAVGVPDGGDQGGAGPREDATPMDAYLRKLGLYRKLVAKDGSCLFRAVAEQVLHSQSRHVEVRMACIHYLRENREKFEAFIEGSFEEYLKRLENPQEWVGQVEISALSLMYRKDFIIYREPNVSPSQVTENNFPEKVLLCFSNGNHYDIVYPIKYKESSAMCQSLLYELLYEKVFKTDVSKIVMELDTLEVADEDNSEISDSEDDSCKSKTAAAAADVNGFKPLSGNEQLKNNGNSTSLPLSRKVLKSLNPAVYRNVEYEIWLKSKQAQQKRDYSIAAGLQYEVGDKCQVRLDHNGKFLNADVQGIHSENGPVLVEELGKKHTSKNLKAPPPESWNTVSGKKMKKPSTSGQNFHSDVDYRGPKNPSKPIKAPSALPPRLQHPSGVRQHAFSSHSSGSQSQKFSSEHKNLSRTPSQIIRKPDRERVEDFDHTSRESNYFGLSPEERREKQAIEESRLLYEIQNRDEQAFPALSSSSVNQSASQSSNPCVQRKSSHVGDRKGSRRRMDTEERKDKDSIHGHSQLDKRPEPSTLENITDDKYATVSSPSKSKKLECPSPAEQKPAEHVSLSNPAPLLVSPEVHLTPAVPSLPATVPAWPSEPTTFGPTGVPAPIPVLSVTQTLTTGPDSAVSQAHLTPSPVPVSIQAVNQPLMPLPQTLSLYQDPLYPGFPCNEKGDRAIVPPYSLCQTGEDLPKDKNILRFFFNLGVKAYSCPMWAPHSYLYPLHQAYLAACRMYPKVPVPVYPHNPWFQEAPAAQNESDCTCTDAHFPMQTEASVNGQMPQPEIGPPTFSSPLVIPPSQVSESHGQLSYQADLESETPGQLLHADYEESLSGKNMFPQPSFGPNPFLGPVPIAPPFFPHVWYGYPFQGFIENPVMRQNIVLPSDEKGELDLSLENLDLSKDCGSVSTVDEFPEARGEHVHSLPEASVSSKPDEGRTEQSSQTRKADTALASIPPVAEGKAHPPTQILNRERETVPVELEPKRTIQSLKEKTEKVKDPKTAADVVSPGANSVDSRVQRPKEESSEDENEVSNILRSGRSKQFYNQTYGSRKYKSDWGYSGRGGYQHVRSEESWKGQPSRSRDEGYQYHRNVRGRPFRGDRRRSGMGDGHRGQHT
In short: as §1

[9] = target: T5, OTUD5 (UniProt Q96G74)
T5 sequence (whole entry): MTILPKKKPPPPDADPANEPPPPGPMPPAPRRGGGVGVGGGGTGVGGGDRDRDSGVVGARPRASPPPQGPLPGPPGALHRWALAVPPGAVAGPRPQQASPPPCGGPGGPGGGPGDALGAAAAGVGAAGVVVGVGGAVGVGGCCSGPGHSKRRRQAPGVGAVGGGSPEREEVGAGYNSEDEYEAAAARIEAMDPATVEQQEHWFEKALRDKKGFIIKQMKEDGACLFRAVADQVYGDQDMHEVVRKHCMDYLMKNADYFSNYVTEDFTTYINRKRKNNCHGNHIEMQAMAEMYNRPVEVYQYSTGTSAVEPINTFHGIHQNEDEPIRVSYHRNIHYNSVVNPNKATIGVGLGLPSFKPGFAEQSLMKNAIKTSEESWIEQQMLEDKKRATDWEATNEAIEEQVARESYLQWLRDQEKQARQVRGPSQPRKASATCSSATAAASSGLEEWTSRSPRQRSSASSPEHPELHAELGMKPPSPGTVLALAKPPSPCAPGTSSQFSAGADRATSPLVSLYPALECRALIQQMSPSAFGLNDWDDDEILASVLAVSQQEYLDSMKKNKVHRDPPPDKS
In short: as §1

Measured: log2 ratio of Biotin-Ahx-Ub-VS probe labelling

Cc1cc(C(=O)NC2CCN(C(=O)CCl)CC2)no1
inactive: [1] 0.0715 | [2] -0.572 | [3] -0.339 | [4] -0.05 | [5] 0.0609 | [6] 0.133 | [7] -0.0459 | [8] -0.297 | [9] -0.298
